PAFAH2 inh: inhibitors of human PAFAH2 | Q99487 | recombinant PAFAH2, FP-rhodamine activity probe, fluorescence polarization | inhibition, % at 3.39 µM | 340,000 compounds, 0.99% hits | AID 492956;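 active = inhibition above the mean over all tested compounds plus 3 SD, cut at about 30% in these data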;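 note: inhibitors block probe labeling of enzyme so polarization drops; 0% = enzyme with DMSO and 100% = wells lacking PAFAH2 protein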
Rin1 Abl inh: human Rin1-Abl interaction inhibition | P00519+Q13671 | TR-FRET Rin1/Abl binding, biochemical | inhibition, % at 7.35 µM | 360,000 compounds, 0.4% hits; in the data active = inhibition above about 5%, passing the limit was not always enough
PAFAH1B3 inh: blocks human PAF acetylhydrolase 1B catalytic subunit 3 | 340,000 compounds, 0.28% hits | inhibition, % at 3.39 µM | recombinant PAFAH1B3, FP-rhodamine probe, fluorescence polarization;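 active = inhibition above the screen-wide average of all tested compounds plus 3 SD, cut at about 25% in these data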;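 note: 0% = enzyme with DMSO only and 100% = wells lacking PAFAH1B3 protein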
pPAFAH inh: inhibitors of human plasma PAF acetylhydrolase (pPAFAH). Q13093. recombinant pPAFAH, FP-rhodamine probe fluorescence polarization. inhibition, % at 3.39 µM. 330,000 compounds, 1.5% hits. AID 463082;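 active = inhibition above the mean inhibition across the screen plus 3 SD, cut at about 25% in these data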;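 note: inhibitors block binding of the rhodamine activity-based probe so polarization drops; 0% = enzyme with DMSO and 100% = wells lacking pPAFAH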
eLon inh: inhibits E. coli Lon protease | AID 602123 | 360,000 compounds, 0.42% hits | inhibition, % at 7.94 µM | purified E. coli Lon protease, fluorescence polarization | P0A9M0; in the data active = inhibition above about 13%, passing the limit was not always enough;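 note: 0% = enzyme with probe and DMSO and 100% = no enzyme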
Target sequence (P0A9M0 whole entry, looked up): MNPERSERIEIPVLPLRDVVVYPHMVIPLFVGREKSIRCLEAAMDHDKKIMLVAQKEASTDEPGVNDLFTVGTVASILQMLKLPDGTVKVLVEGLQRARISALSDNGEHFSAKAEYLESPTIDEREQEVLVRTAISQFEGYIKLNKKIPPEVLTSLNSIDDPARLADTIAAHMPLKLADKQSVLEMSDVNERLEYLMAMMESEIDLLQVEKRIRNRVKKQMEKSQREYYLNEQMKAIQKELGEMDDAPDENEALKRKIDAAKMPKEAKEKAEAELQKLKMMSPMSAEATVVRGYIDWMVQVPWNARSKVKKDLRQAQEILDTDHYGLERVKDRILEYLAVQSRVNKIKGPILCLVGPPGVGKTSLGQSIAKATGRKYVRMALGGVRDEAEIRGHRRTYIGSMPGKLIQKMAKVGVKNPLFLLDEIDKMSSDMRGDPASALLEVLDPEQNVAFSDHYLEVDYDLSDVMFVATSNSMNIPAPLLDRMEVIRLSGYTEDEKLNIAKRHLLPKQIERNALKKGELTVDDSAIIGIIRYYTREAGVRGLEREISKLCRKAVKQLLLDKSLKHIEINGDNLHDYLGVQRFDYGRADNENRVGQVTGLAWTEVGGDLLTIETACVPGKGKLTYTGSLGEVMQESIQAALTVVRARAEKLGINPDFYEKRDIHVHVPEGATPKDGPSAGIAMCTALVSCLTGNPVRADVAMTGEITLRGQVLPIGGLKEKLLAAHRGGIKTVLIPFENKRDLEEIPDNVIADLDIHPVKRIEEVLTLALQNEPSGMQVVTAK
PAFAH1B2 inh: blocks human PAF acetylhydrolase 1b catalytic subunit 2; P68402; AID 492953; recombinant PAFAH1B2, FP-rhodamine activity probe, fluorescence polarization; 340,000 compounds, 1.2% hits; inhibition, % at 3.39 µM;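 active = inhibition above the mean of all tested compounds plus 3 SD, cut at about 24% in these data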;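 note: 0% = enzyme with DMSO and 100% = wells lacking PAFAH1B2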
Starred values were filed as active, the others as inactive; i = inactive; . = no result given. Compounds with a hit are over-represented: about 3.1% of the library has one in this group of screens.

SMILES	PAFAH2 inh	Rin1 Abl inh	PAFAH1B3 inh	pPAFAH inh	eLon inh	PAFAH1B2 inh
CC(C)C(NC(=O)CC12CC3CC(CC(C3)C1)C2)C(=O)O (stereo unspecified)	5	0	4	2	-7	25*
O=C(COc1ccccc1Cl)Nc1ccc(N2CCCC2)cc1	3	2	3	58*	12	-2
CC1(C(=O)NS(=O)(=O)c2ccc(F)cc2F)CCN1C(=O)C1(c2ccc(Cl)cc2)CC1 (stereo unspecified)	.	-8	.	.	-13	.
CC(C)Cc1csc(NC(=O)c2ccc(Cl)cc2)c1C(=O)O	42*	1	5	11	-5	5
CS(=O)(=O)N(CC(=O)N1CCN(c2ccccc2)CC1)Cc1ccc(Cl)cc1	2	1	-5	4	3	25*
O=C(c1ccccc1)c1coc2c1C(=O)c1ccccc1C2=O	48*	-2	29*	1	4	3
COc1ccccc1C1CCN(Cc2cccc(C(=O)N3CCC(O)CC3)c2)CC1	-3	2	4	1	-4	1
Cc1ccc(NC(=O)CSc2nnc(CN3CCOCC3)n2C)cc1C	-5	4	3	3	-8	-2
COc1ccc(Cl)cc1NC(=O)CN1CCC(NC(=O)C2CC2)CC1	-1	5	-2	-2	6	2
C=CCSc1nc2c(N)ncnc2n1C1OC(CO)C(O)C1O (stereo unspecified)	.	2	.	.	-4	.
O=C(c1cncc(Br)c1)N1CCN(S(=O)(=O)c2ccc(Cl)cc2)CC1	7	-3	12	3	-2	25*
Cc1cc(O)c2c(c1)C(=O)[C@@]13Oc4c5c(c(O)c6c(O)cc(C)cc46)C(=O)C[C@H](O)[C@H]5[C@@H]1[C@@H](O)CC(=O)C3=C2O	0	4	5	.	20*	3
O=S(=O)(NC12CC3CC(CC(C3)C1)C2)c1ccc(F)cc1	0	1	6	3	-1	28*
O=C(O)CSCc1cn2cc(Cl)ccc2n1	-1	-1	6	-1	2	-2
COc1cccc(CNC(=O)CCn2ccc3cc(S(=O)(=O)N4CCC(C)CC4)ccc32)c1	4	2	7	4	-1	25*
CC1CCN(S(=O)(=O)c2ccc(NC(=O)[C@@H]3CCCN3C(=O)c3cccs3)cc2)CC1	1	2	-6	25*	-2	37*
CCC(=O)Nc1cc(C)c(NC(=O)C23CC4CC(CC(C4)C2)C3)cn1	5	1	-2	-2	-4	32*
Cc1ccc(SCC(=O)OC(C)C(=O)NCc2ccccc2)cc1C (stereo unspecified)	3	4	3	34*	1	6
O=C(OCc1ccccc1)c1cccc(-c2nnc(-c3ccccc3)o2)c1	-11	-1	3	2	3	0
N#CCSc1ccccc1NC(=O)CN1C(=O)C2CC=CCC2C1=O (stereo unspecified)	-4	0	2	.	-62	-3
Cc1ccc(-c2csc3ncn(Cc4ccc(C(=O)O)cc4)c(=O)c23)cc1C	4	1	17	1	-14	2
CN1N=C2c3ccccc3CCC2C1c1ccc(Cl)cc1 (stereo unspecified)	-2	1	7	5	3	9
OCCCNc1cc(-c2ccccc2)nc2cc(-c3ccc(F)cc3)nn12	-10	-6	5	4	6	26*
COc1ccc(-n2c(SC3CCOC3=O)nc3ccccc32)cc1 (stereo unspecified)	-2	-1	-2	31*	-4	4
CC(C)CCNS(=O)(=O)c1cc2c3c(c1)CCN3C(=O)CC2	3	4	5	0	0	7
SMILES	PAFAH2 inh	Rin1 Abl inh	PAFAH1B3 inh	pPAFAH inh	eLon inh	PAFAH1B2 inh
Cc1cn(CC(=O)NCCc2ccccn2)c(=O)[nH]c1=O	-7	-1	10	.	-12	3
O=C(CN1C(=O)NC(c2ccccc2)(c2ccccc2)C1=O)Nc1ccc2[nH]c(=O)[nH]c2c1	-5	1	0	25*	8	-1
CCN(CC)CCNC(=O)c1nn(-c2ccc(Cl)cc2)c2c1CCc1cc(OC)ccc1-2	1	2	4	.	10	5
O=C1C(CN2CCCC2)CCCC1CN1CCCC1 (stereo unspecified)	5	6	13	.	13	4
Cc1ccc(/C=C2\SC(=S)N(CC3CCCO3)C2=O)o1 (stereo unspecified)	4	-3	-1	18	-14	-2
Cc1cc(NS(=O)(=O)c2ccc(Nc3nc(-c4sc(NC(=O)c5ccccc5)nc4C)cs3)cc2)no1	.	.	.	69*	.	.
O=C(CSCc1cc(=O)n2nc(C3CC3)sc2n1)Nc1ccccc1Cl	2	3	9	5	-8	7
CC(Sc1ccc(Cl)cc1)C(=O)N(C)CC(=O)Nc1ccc(N2CCOCC2)cc1 (stereo unspecified)	-1	0	8	3	-17	-3
CCCCCSc1nnc(-c2cc(Br)ccc2N)c(=O)[nH]1	11	4	8	6	-11	27*
O=S(=O)(Nc1cccc(-c2cn3ccsc3n2)c1)c1ccc(F)cc1	5	1	14	32*	3	7
COc1ccc(CNC(=O)COC(=O)CN2C(=O)C3CC=CCC3C2=O)cc1 (stereo unspecified)	3	3	10	5	-4	4
COc1ccc(-n2cnc3cc(NS(=O)(=O)c4ccc(C)cc4)ccc32)cc1	0	2	4	-10	16	12
O=C(Cc1ccccc1F)Nc1nc2ccccc2[nH]1	-3	-2	12	-3	-3	6
COc1cc(/C=C/C(=O)O)ccc1OS(=O)(=O)c1c(C)c(C)cc(C)c1C	8	3	-4	7	1	26*
C=C1C(=O)[C@@]23[C@H](O)C[C@@H]4C(C)(C)CC[C@H](O)[C@]4(C)[C@@H]2C[C@H](O)[C@@H]1[C@H]3O	-2	2	-5	2	-7	81*
Cc1c(NC(=O)CCSc2ccc(Cl)cc2)c(=O)n(-c2ccccc2)n1C	4	-4	2	8	5	32*
O=C(Nc1cc(Cl)ccc1Cl)N1CCN(C(=O)Nc2cc(Cl)ccc2Cl)CC1	-4	0	1	.	-14	5
O=[N+]([O-])c1cc2no[n+]([O-])c2cc1N1CCCCC1	74*	2	86*	.	13	70*
CC1(OC(=O)c2ccc(Cl)nc2)C(=O)C=C2C=C(C3CC3)OC=C2C1=O (stereo unspecified)	.	.	.	44*	.	.
O=C(CSCc1ccccc1)NNC(=S)Nc1cccc(Cl)c1Cl	29	3	10	32*	7	17
CCN(CC)c1ccc(/C=C2/C(=O)c3ccc(C(=O)O)cc3C2=O)cc1	18	-5	-7	28*	i	-8
Cc1ccc(S(=O)(=O)N2CCC(=O)N([C@H](COCc3cccc(C)c3)C(C)C)CC2)cc1	.	.	.	.	-5	.
CSCCC(NC(=O)c1ccccc1Cl)C(=O)N(C)CC(=O)Nc1ccc(N2CCOCC2)cc1 (stereo unspecified)	4	-1	2	29*	-10	5
CC(O)c1cccc(-c2ccc(CN3C[C@]4(CO)O[C@@H](CO)C[C@@H]4S3(=O)=O)cc2)c1 (stereo partly specified)	-6	0	11	-1	-1	3

From PubChem
